# Whole data set: some 1,700 compounds, median “T3 sensor activation Q score (MG/GFP ratio z-score vs DMSO controls)” near 0.25, cut for the highest 2% near 1.9. This is one part of a sample in which the highest values are shown more often than they occur.
# Tested on: ppGalNAc-T3 sensor
# Test: T3 sensor activation Q score (MG/GFP ratio z-score vs DMSO controls) (SD units); higher = more sensor activation (inhibition of ppGalNAc-T3 glycosylation)
# Details: HEK293 sensor cells; 10 µM; 6 h
# Procedure: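 Cells were treated with compound at 10 uM for 6 h, then MG/GFP ratio was read by flow cytometry (10,000 cells per well, duplicate wells). Q = (R - R_neg)/SD_neg relative to DMSO vehicle controls; the signal rises when the glycosyltransferase is inhibited.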
row,SMILES,T3 sensor activation Q score
1,CCCc1nc2c([nH]1)c(=O)n(C)c(=O)n2C,-0.95
2,O=C(O)CCC(=O)c1ccc2ccc3cccc4ccc1c2c34,1.75
3,CCOC(=O)C1(C#N)C(=O)CSC1=Nc1ccccc1Cl (stereo not given),-1.05
4,CCOC(=O)/C(C#N)=C1\SS/C(=C(/C#N)C(=O)OCC)S1,0.55
5,CCCSc1ncnc2[nH]ncc12,1.45
6,CCOC(=O)Nc1cc2c(c(N)n1)N=C(c1ccccc1)CN2,4
7,COC(=O)C1(F)C(=O)NC(=O)NC1OC (stereo not given),0.6
8,NC(N)=NCCCS(=O)(=O)Nc1ccc(Nc2c3ccccc3nc3cc([N+](=O)[O-])ccc23)cc1,-0.75
9,Nc1ccc2c(c1)Cc1cc(Cl)c(Cl)cc1-2,-0.65
10,C#Cc1cccc(NC(=O)c2ccc(Cl)cc2Cl)c1,-0.65
11,Cc1ccc(CC#N)c(-c2c(CC#N)ccc(C)c2C)c1C,-0.85
12,Oc1c(N=Nc2nn[nH]n2)ccc2ccccc12,1.25
13,C#CCOCC1CN(c2ccccc2)C(=O)O1 (stereo not given),1.9
14,Cc1ccc2c(c1)c1ccc3c(c1n2C)C(=O)C=CC3=O,-1.5
15,CCOC(=O)c1cc[nH]c1CC(=O)NC,0.6
16,Clc1cc2c(nn1)Nc1ccccc1S2,0.2
17,C1CCc2nc3c(nc2C1)CCCC3,-0.2
18,CN(CCC#N)c1ccc(/C=C(\C#N)c2cccc(C(F)(F)F)c2)cc1,-0.05
19,ClCC(CNCc1ccccc1)c1ccccc1 (stereo not given),0.35
20,Cc1ccc(-n2nnnc2-c2cccnc2)cc1,-0.15
21,Cc1cc(=O)c2c(=O)[nH][nH]c2[nH]1,-1.35
22,O=c1[nH]cnc2c1ncn2Cc1ccc([N+](=O)[O-])cc1,0.15
23,COc1cc(Nc2c(C#N)cnc3cc(OCCCN4CCN(C)CC4)c(OC)cc23)c(Cl)cc1Cl,1
24,CCOC(=O)c1cc(OCC)c2c(ccc3ccccc32)n1,1.85
25,Cn1c(=O)c2c(nc(N3CCCCC3)n2C)n(C)c1=O,-0.65
26,Cc1cc(C)n2c(C)nnc2c1,1.85
27,CCCNC(=O)c1ccccc1C(=O)NC1(C(=O)NCCC)CCCC1,-0.35

row,SMILES,T3 sensor activation Q score
1,COC(=O)c1cc2c(n1S(=O)(=O)c1ccc(C)cc1)C(=O)C(=O)c1[nH]cc(C(=O)OCc3ccccc3)c1-2,0.25
2,CSc1cccc(NC(=O)Nc2ccccc2C(N)=O)c1,0.9
3,CCc1noc2cc(-c3ccccc3)n(C)c(=O)c12,0.35
4,Cc1cccc(C)c1NC(=O)Nc1ccc(S(N)(=O)=O)cc1,1.6
5,CC1CC(C)(C)NC2(CCCC2)N1 (stereo not given),-0.6
6,O=C(O)C(=O)Nc1ncn[nH]1,-1.75
7,Nc1cc(=O)[nH]c2ncnn12,-0.15
8,CN(C)c1ccc(/C=C2/C=C(c3ccc4c(c3)CCCC4)OC2=O)cc1,0.9
9,CN(C)S(=O)(=O)Nc1cccc(Br)c1,1.8
10,CC1=C2C3OC(=O)C(C)C3CCC2(C)C=C(Cl)C1=O (stereo not given),1.1
11,C[C@@H]1O[C@@H](Oc2c(-c3cc(O)c(O)c(O)c3)oc3cc(O)cc(O)c3c2=O)[C@H](O)[C@H](O)[C@H]1O,0.05
12,C=CCNC(=S)Nc1c(N)n(C)c(=O)n(C)c1=O,0.75
13,CCCCOc1ccc(N=Nc2ccc(N)nc2N)cn1,1.7
14,O=C(c1ccccc1)C1C(c2ccccc2)C1[N+](=O)[O-] (stereo not given),1.7
15,Cc1ccncc1C(N)=O,1.9
16,Cc1nc2ccccc2nc1NS(=O)(=O)c1ccc(N)cc1,-0.1
17,Cc1ccc(C(=O)Nc2ccc(CN3CCN(C)CC3)c(C(F)(F)F)c2)cc1C#Cc1cnc2cccnn12,1.9
18,C=CCNC(=S)NCC=C,0.35
19,O=C(O)c1cccc2c1C(=O)c1cccc3snc-2c13,-0.15
20,Cc1cc(NC(=O)NC(=O)c2ccccc2NC(=O)C(C)N)ccc1Oc1ncc(Br)cn1 (stereo not given),4.35
21,Cc1ccc(NC(=O)c2ccc(CN3CCN(C)CC3)cc2)cc1Nc1nccc(-c2cccnc2)n1,-1.55
22,COc1ccc(OC)c(NC(=O)c2cc3oc4ccccc4c3cc2O)c1,-1.55
23,O=[N+]([O-])C1C(c2ccccc2)C12c1ccccc1-c1ccccc12 (stereo not given),3.55
24,CC(C)c1ncc(CO)n1Cc1c(Cl)cccc1Cl,1.85
25,O=C(COc1cc(Cl)c(Cl)cc1Cl)Nc1ccc([N+](=O)[O-])cc1Cl,-0.3
26,Cn1nc(SCc2ccccc2)c(=O)n(C(c2ccccc2)c2ccccc2)c1=O,-0.65
27,O=C(C(=O)c1cccnc1)c1cccnc1,1.75

row,SMILES,T3 sensor activation Q score
1,O=C(N(c1ccccc1)c1ccccc1)N(c1ccccc1)c1ccccc1,1
2,O=S1(=O)CSCS(=O)(=O)C1,-0.85
3,CCCCCCCC1(C)NC(=O)NC1=O (stereo not given),-1.9
4,Cc1ccn2c(C(C)O)nnc2c1 (stereo not given),0.05
5,Clc1nnc2c3ccccc3ccn12,0.05
6,COC1C(=O)CCC2(CO2)C1(O)C1(C)OC1CC=C(C)C (stereo not given),-1.6
7,Cn1cnc2ncnn2c1=S,-1.2
8,O=C(COc1ccc([N+](=O)[O-])cc1Cl)N1CCOCC1,1.85
9,Cc1ccc(NC(=O)Nc2cccnc2)cc1NC(=O)Nc1cccnc1,0.95
10,NC(=O)c1cc2c3ccccc3ccn2c1-c1ccccc1,2.95
11,CCOc1ccc(NC(=O)C2CCCN(C)C2)cc1 (stereo not given),0.6
12,CCC(C)NC(=O)c1cccc(C)c1 (stereo not given),1.35
13,CCOC(=O)c1nn(-c2ccccc2)cc1O,0.05
14,Nc1ncnc2c([C@@H]3O[C@H](CO)[C@@H](O)[C@H]3O)c[nH]c12,0.15
15,O=C(CC1C=Cc2ccccc2N1C(=O)c1ccccc1)c1ccccc1 (stereo not given),-1.4
16,Oc1ccccc1Nc1ccccn1,1.75
17,COC1=C[C@@H](C)[C@@H]2C[C@H]3OC(O)C[C@H]4C(C)=C(OC)C(=O)[C@H]([C@@]2(C)C1=O)[C@@]34C (stereo not given in full),0.4
18,O=c1cc(-c2ccc(Cl)cc2)[nH]c2ccccc12,0
19,CC(C)(C)NC(=O)c1ccc(C(=O)NC(C)(C)C)cc1,-0.4
20,CNNCc1ccc(C(=O)NC(C)C)cc1,1.85
21,CC1(C)OC2C(CO)OC(n3cnc4c(=S)nc[nH]c43)C2O1 (stereo not given),0.4
22,Nc1nc(Nc2ccccc2)n[nH]1,-0.55
23,CC(C)CCCCCCCCCCCCC(=O)NCC(=O)NC1C(C)OC(Nc2ncnc3nc[nH]c23)C(O)C1O (stereo not given),-1.5
24,CCOc1ccc(/C=C2\CCc3ccccc3C2=O)cc1,1.85
25,CCOC(=O)c1cc2c(OC)c(OC)ccc2c2[nH]cc(C#N)c(=O)c12,0.7
26,Cc1nnc2nc(-c3ccccc3)nc(-c3ccccc3)n12,-1.75
